TEAD-YAP inh = TEAD-YAP interaction inhibition; HEK-TIYL cells, TEAD-Gal4/YAP UAS-luciferase luminescence; inhibition, % at 9.12 µM; 1.4% of 640,000 active; AID 1259422; in the data active = inhibition above about 32%;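 also: 0% = median of test compound wells and 100% = reference inhibitor wells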
FBW7 activator = activators of human E3 ligase FBW7. Q969H0. AlphaScreen FBW7–phospho-cyclin E peptide binding, activator screen. normalized activity (activation), % at 26.1 µM. 0.13% of 650,000 active; in the data active = normalized activity above about 1.9%;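 also: purified mutant Fbw7 with reduced substrate affinity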
Target sequence (Q969H0 whole entry, looked up): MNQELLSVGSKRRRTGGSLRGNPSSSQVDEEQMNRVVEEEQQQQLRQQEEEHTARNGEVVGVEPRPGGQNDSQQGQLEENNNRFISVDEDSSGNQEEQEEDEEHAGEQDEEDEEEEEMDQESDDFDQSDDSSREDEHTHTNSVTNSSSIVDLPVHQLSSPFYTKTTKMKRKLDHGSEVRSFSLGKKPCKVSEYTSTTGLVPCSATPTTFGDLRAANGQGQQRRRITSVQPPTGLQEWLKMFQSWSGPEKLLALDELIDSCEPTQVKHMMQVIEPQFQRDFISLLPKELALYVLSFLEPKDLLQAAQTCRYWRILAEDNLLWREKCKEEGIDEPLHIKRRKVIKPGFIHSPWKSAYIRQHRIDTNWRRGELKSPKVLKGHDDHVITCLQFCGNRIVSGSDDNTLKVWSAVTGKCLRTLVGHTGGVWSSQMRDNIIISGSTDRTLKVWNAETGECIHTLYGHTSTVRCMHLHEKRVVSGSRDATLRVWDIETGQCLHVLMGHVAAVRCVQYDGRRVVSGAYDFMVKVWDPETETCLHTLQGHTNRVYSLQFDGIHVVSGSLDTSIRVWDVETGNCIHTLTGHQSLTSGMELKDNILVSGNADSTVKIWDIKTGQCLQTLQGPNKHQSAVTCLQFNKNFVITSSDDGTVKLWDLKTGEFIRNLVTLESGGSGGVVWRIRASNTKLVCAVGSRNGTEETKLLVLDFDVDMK
MITF inh = human MITF inhibition, primary screen | O75030 | AlphaScreen MITF homodimerization, bead proximity signal | inhibition, % at 2.6 µM | 0.91% of 650,000 active; in the data active = inhibition above about 50%;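 also: 0% = vehicle wells with protein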
GPR151 ag = activators of human GPR151 | AID 1508602 | 1% of 650,000 active | activation, % at 11.2 µM | PathHunter beta-arrestin GPR151 cells, luminescence | Q8TDV0; in the data active = activation above about 4.9%;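 also: 0% = median of compound wells and 100% = cells with positive control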
* hit, by the source's call. Rows were chosen to be rich in hits. Some 3.5% of all compounds tested hit in one or more screens of this group.

CCOC(=O)C1CCCN(S(=O)(=O)c2cc(C(=O)Nc3ccc(Oc4ccccc4)cc3)ccc2F)C1 (stereo unspecified) was read as TEAD-YAP inh 53*, FBW7 activator 0, MITF inh 8 and GPR151 ag -1.
`O=C(O/N=C(/c1ccc(Br)cc1)N1CCOCC1)c1ccccc1` gave TEAD-YAP inh 3, FBW7 activator 0, MITF inh 15 and GPR151 ag 0.
For CCCCOC(=O)c1ccc(Nc2nc(C)c([N+](=O)[O-])c(Nc3ccc(C(=O)OCCCC)cc3)n2)cc1 the results were TEAD-YAP inh 0, FBW7 activator 0, MITF inh -4 and GPR151 ag 2.
Screening COc1cc(C(=O)c2cc(Cl)ccc2N)cc(OC)c1OC returned TEAD-YAP inh 52*, FBW7 activator 0, MITF inh 12 and GPR151 ag 0.
`Cc1ccc2c(c1)Oc1ccc(NC(=O)CCCl)cc1C(=O)N2` gave TEAD-YAP inh 33*, FBW7 activator 0, MITF inh -12 and GPR151 ag 2.
CCOC(=O)c1cnc2c(OC)cccc2c1Nc1ccc(OC)cc1OC was read as TEAD-YAP inh 53*, FBW7 activator 0, MITF inh -12 and GPR151 ag 1.
`Nc1c(-c2ccc([N+](=O)[O-])cc2)sc2nc3c(cc12)CCCC3` gave TEAD-YAP inh -30, FBW7 activator 0, MITF inh 10 and GPR151 ag 0.
CCNC(=O)N1c2ccc(OCC)cc2C(C)=CC1(C)C was read as TEAD-YAP inh -2, FBW7 activator 0, MITF inh 10 and GPR151 ag 4.
CC(=O)N1CCc2cc(Br)cc(S(=O)(=O)Nc3ccc(C)cc3)c21 was read as TEAD-YAP inh -1, FBW7 activator 0, MITF inh 6 and GPR151 ag 2.
For Cc1cccc(NC(=O)CN(C2=NC3CS(=O)(=O)CC3S2)c2ccccc2)c1 (stereo unspecified) the results were TEAD-YAP inh 5, FBW7 activator 0, MITF inh 17 and GPR151 ag -2.
For COc1ccccc1C1NC(=O)c2[nH]nc(-c3ccc(C)cc3)c21 (stereo unspecified) the results were TEAD-YAP inh 55*, FBW7 activator 0, MITF inh 9 and GPR151 ag 1.
Screening Cc1cnc(Nc2ncccn2)nc1Nc1ccc(N2CCOCC2)cc1 returned TEAD-YAP inh 1, FBW7 activator 0, MITF inh 2 and GPR151 ag 0.
For COc1ccc(C(=O)N2CCN(Cc3ccc4c(c3)OCO4)CC2)cc1[N+](=O)[O-] the results were TEAD-YAP inh 45*, FBW7 activator 1, MITF inh 20 and GPR151 ag -1.
`CCOC(=O)/C(=N\O)c1c(C)nn(-c2ccccc2)c1C` gave TEAD-YAP inh -21, FBW7 activator 0, MITF inh 6 and GPR151 ag 0.
For O=C(CN1CC[n+]2c(-c3cccs3)csc21)c1ccccc1 the results were TEAD-YAP inh 32*, FBW7 activator 0, MITF inh 9 and GPR151 ag 0.
Screening COc1ccc(-c2nc(N)c3ncn(-c4ccsc4)c3n2)cn1 returned TEAD-YAP inh 62*, FBW7 activator 0, MITF inh -8 and GPR151 ag 0.
Screening COc1ccc(C2(CCNCc3ccc(OC)c(OC)c3)CCOC(C)(C)C2)cc1 (stereo unspecified) returned TEAD-YAP inh 6, FBW7 activator 0, MITF inh 3 and GPR151 ag 1.
Screening CCCCC(c1nnnn1CC1CCCO1)N1CCN(c2ccccc2F)CC1 (stereo unspecified) returned TEAD-YAP inh -4, FBW7 activator 0, MITF inh 7 and GPR151 ag 1.
CC1CCCN(c2ccc3nc4ccccc4c(=O)n3n2)C1 (stereo unspecified) was read as TEAD-YAP inh 71*, FBW7 activator 0, MITF inh 9 and GPR151 ag -4.
For COc1cc(OC)cc(C(=O)Nc2ccc(NC(=O)c3cc(OC)cc(OC)c3)cc2)c1 the results were TEAD-YAP inh 43*, FBW7 activator 0, MITF inh 1 and GPR151 ag 1.
For CC(C)(C)C(C)(O)C#Cc1ccccc1 (stereo unspecified) the results were TEAD-YAP inh 83*, FBW7 activator 0, MITF inh 0 and GPR151 ag -8.
For COc1ccc(-n2nc3ccc(O)cc3n2)cc1 the results were TEAD-YAP inh 65*, FBW7 activator 0, MITF inh 4 and GPR151 ag -6.
For Cc1cccc(NC(=O)/C=C/C(=O)O)c1 the results were TEAD-YAP inh -12, FBW7 activator 0, MITF inh 8 and GPR151 ag 2.
Screening O=C(N/N=C/c1cccc2ccccc12)c1ccncc1 returned TEAD-YAP inh 5, FBW7 activator 0, MITF inh 2 and GPR151 ag 2.
Screening O=C(CCl)Nc1cccc(C(F)(F)F)c1 returned TEAD-YAP inh 34*, FBW7 activator 0, MITF inh -2 and GPR151 ag 0.
`CN(C)CCNc1nc2ccccc2n2c1nc1ccccc12` gave TEAD-YAP inh 65*, FBW7 activator 0, MITF inh 3 and GPR151 ag 1.
COc1ccc(/C=N/NC(=O)c2cc(-c3ccc(OC)cc3)n[nH]2)cc1 was read as TEAD-YAP inh 33*, FBW7 activator 0, MITF inh 4 and GPR151 ag -1.
Screening CN1CCN(C(=O)CCNC(=O)c2ccccc2Br)CC1 returned TEAD-YAP inh -4, FBW7 activator 0, MITF inh -3 and GPR151 ag 0.
`O=C(O)c1cccc(S(=O)(=O)N2CCC(C(=O)O)CC2)c1` gave TEAD-YAP inh 18, FBW7 activator 1, MITF inh 18 and GPR151 ag 0.
Screening CCN(CC)C(=O)C1CCCN(c2nc(NCc3nc4ccccc4[nH]3)c3ncn(C(C)C)c3n2)C1 (stereo unspecified) returned TEAD-YAP inh 30, FBW7 activator 0, MITF inh -2 and GPR151 ag 1.
Screening CCOc1cccc2c1OC1(C)C(C(=O)N(C)C)C2NC(=S)N1c1cccc(OC)c1 (stereo unspecified) returned TEAD-YAP inh -11, FBW7 activator 0, MITF inh -22 and GPR151 ag 1.
Screening CC(C)n1cnc2c(NCc3cccc(C(F)(F)F)c3)nc(NCc3cccnc3)nc21 returned TEAD-YAP inh 40*, FBW7 activator 0, MITF inh 13 and GPR151 ag 0.
For COc1ccc(NC(=O)/C(C#N)=C\c2ccc(N(C)C)o2)cc1 the results were TEAD-YAP inh 33*, FBW7 activator 0, MITF inh -16 and GPR151 ag 2.
